# The list shows a part of the results. No count for the full screen is at hand.
# B1: HC1053 (peptide)
# chain: CAPAIASLMAAGNASASA
# B2: HC2307 (peptide)
# chain: CAFVPCHRPSAGNASASA
# B3: HC1236 (peptide)
# chain: CALHEYPVGSAGNASASA
# B4: EK3 (peptide)
# chain: CAEERARAKWAGNASASA
# B5: HC136 (peptide)
# chain: CAEVVTSTWVAGNASASA
# B6: HC92 (peptide)
# chain: CAVVCDSMSYAGNASASA
# B7: HC500 (peptide)
# chain: CAFTTLPALSAGNASASA
# B8: FS-2529 (peptide)
# chain: CARVARFATSAGNASASA
# B9: FS-1797 (peptide)
# chain: CARVARAMSIAGNASASA
# B10: FS-1804 (peptide)
# chain: CARVSRFVTWAGNASASA
# B11: HC1426 (peptide)
# chain: CAHARKAVTHAGNASASA
# B12: HC1242 (peptide)
# chain: CAEPEPDVAVAGNASASA
# B13: FS-3113 (peptide)
# chain: CARVARDVAVAGNASASA
# B14: FS-1798 (peptide)
# chain: CARVARFVTHAGNASASA
# B15: FS-2670 (peptide)
# chain: CARFYRPVAVAGNASASA
# B16: HC1969 (peptide)
# chain: CAEYTTPCSGAGNASASA
# B17: HC1657 (peptide)
# chain: CAWFCLLLLAAGNASASA
# B18: HC2440 (peptide)
# chain: CACREVPCHRAGNASASA
# B19: FS-1473 (peptide)
# chain: CAPRRRKGRNAGNASASA
# B20: HC1277 (peptide)
# chain: CAWRQEMGGNAGNASASA
# B21: FS-563 (peptide)
# chain: CASIRRQKREAGNASASA
# B22: FS-1175 (peptide)
# chain: CATVRRQKREAGNASASA
# B23: HC187 (peptide)
# chain: CASERSQPRGAGNASASA
# B24: HC826 (peptide)
# chain: CATVLDQAETAGNASASA
# B25: FS-1110 (peptide)
# chain: CAAKRRQKREAGNASASA
# B26: HC1036 (peptide)
# chain: CAQTNWQKLEAGNASASA
# B27: HC341 (peptide)
# chain: CAYFSMVGNWAGNASASA
# B28: HC1229 (peptide)
# chain: CACKPLLREEAGNASASA
# B29: HC308 (peptide)
# chain: CAPRRHWTTQAGNASASA
# B30: FS-1551 (peptide)
# chain: CAPRRRQQREAGNASASA
# B31: HC1154 (peptide)
# chain: CAVLSDFKTWAGNASASA
# B32: FS-206 (peptide)
# chain: CAVLSRQKREAGNASASA
# B33: HC61 (peptide)
# chain: CATTPCAGSWAGNASASA
# B34: HC1288 (peptide)
# chain: CASFDPLVAEAGNASASA
# B35: FS-1513 (peptide)
# chain: CACAVRHMRSAGNASASA
# B36: FS-228 (peptide)
# chain: CAEARRTMRSAGNASASA
# B37: FS-108 (peptide)
# chain: CAWLERTMRSAGNASASA
# B38: HC987 (peptide)
# chain: CALEVVTSTWAGNASASA
# B39: HC2243 (peptide)
# chain: CAEVVTSTWAAGNASASA
# B40: HC2064 (peptide)
# chain: CAVVCCSMIYAGNASASA
# B41: FS-1003 (peptide)
# chain: CAGSSRRFRAAGNASASA
# B42: FS-959 (peptide)
# chain: CARWRRSKRAAGNASASA
# B43: FS-1873 (peptide)
# chain: CARWRRTKGAAGNASASA
# B44: HC453 (peptide)
# chain: CACFRKHPDAAGNASASA
# B45: HC1257 (peptide)
# chain: CAGSPPSVASAGNASASA
# B46: FS-788 (peptide)
# chain: CAGSPRSKRAAGNASASA
# B47: FS-1514 (peptide)
# chain: CACFRRSKRAAGNASASA
# B48: FS-2118 (peptide)
# chain: CACVRRSPCAAGNASASA
# Target: furin, P09958
# Experiment: furin cleavage Z-score vs untreated control; higher = more cleavage, active = 3.5 or more, inactive = 1 or less, 8 variable residues between constant flanks
# Outline: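 Furin-free reactions served as the baseline for the cleavage Z-score, which is the log read count lowess-adjusted and scaled by median absolute deviation. Counts came from released DNA, adapter-tagged by PCR and sequenced. Purified furin had cut 8-mer peptides fused to a cDNA oligonucleotide on magnetic beads during 7.5, 15 or 30 min at 1:10 enzyme:substrate.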
# 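Note: purified furin at 1:10 enzyme:substrate in 50 mM HEPES pH 7.5.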
# furin, P09958, sequence (P09958 whole entry): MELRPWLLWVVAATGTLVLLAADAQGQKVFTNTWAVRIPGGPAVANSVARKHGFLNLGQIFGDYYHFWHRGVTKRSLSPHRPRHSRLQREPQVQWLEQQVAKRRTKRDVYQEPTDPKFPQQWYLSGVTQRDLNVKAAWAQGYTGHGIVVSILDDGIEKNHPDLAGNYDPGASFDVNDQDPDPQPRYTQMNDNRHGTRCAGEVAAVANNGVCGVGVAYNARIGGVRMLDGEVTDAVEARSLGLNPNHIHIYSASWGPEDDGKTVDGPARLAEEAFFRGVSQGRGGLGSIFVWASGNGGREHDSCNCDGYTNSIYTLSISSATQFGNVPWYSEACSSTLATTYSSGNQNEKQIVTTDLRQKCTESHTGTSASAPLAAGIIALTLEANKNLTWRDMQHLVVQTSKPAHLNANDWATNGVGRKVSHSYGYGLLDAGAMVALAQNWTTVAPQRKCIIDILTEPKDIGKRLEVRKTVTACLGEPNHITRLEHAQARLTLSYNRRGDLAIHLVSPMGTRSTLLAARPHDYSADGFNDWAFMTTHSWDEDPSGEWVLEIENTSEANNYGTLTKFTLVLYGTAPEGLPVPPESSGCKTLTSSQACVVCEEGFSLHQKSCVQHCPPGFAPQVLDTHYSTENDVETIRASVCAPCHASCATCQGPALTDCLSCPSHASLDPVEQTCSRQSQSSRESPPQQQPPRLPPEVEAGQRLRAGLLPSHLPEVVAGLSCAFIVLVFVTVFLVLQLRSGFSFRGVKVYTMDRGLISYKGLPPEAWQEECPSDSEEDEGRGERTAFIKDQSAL
Sequence,furin cleavage Z-score (7.5 min),furin cleavage Z-score (15 min),furin cleavage Z-score (30 min)
B1,-0.244 (inactive),1.04,0.347 (inactive)
B2,-1.81 (inactive),0.496 (inactive),0.113 (inactive)
B3,-0.438 (inactive),-0.864 (inactive),-0.00108 (inactive)
B4,0.379 (inactive),1.71,-0.287 (inactive)
B5,0.215 (inactive),-1.42 (inactive),-0.55 (inactive)
B6,-1.45 (inactive),0.971 (inactive),-0.149 (inactive)
B7,1.12,-0.632 (inactive),1.28
B8,2.89,4.14 (active),5.25 (active)
B9,-0.644 (inactive),0.561 (inactive),2.57
B10,0.465 (inactive),2.02,2.57
B11,-1.35 (inactive),-0.868 (inactive),0.178 (inactive)
B12,-1.24 (inactive),-1.89 (inactive),0.391 (inactive)
B13,9.5 (active),11.7 (active),9.58 (active)
B14,0.861 (inactive),1.96,4.55 (active)
B15,-2.66 (inactive),-1.03 (inactive),-2.39 (inactive)
B16,-0.151 (inactive),-0.366 (inactive),-0.644 (inactive)
B17,-0.863 (inactive),-0.454 (inactive),-2.53 (inactive)
B18,-0.508 (inactive),-2.04 (inactive),-1.44 (inactive)
B19,10.1 (active),11.5 (active),9.35 (active)
B20,0.884 (inactive),-0.41 (inactive),1.35
B21,11.3 (active),10.3 (active),8.38 (active)
B22,12.4 (active),13.7 (active),9.11 (active)
B23,0.546 (inactive),0.429 (inactive),0.503 (inactive)
B24,1.14,0.395 (inactive),-0.728 (inactive)

Sequence,furin cleavage Z-score (7.5 min),furin cleavage Z-score (15 min),furin cleavage Z-score (30 min)
B25,12.9 (active),13 (active),8.62 (active)
B26,0.636 (inactive),-0.515 (inactive),-0.384 (inactive)
B27,-0.31 (inactive),-0.533 (inactive),-2.31 (inactive)
B28,-2.56 (inactive),0.033 (inactive),0.531 (inactive)
B29,0.172 (inactive),-0.306 (inactive),0.325 (inactive)
B30,6.3 (active),4.83 (active),5.13 (active)
B31,-0.128 (inactive),-0.333 (inactive),-0.963 (inactive)
B32,11.7 (active),9.59 (active),8.73 (active)
B33,-1.21 (inactive),0.988 (inactive),1.04
B34,-1.29 (inactive),-0.652 (inactive),0.659 (inactive)
B35,0.659 (inactive),0.712 (inactive),1.2
B36,6.84 (active),6.18 (active),7.34 (active)
B37,4.21 (active),5.66 (active),4.38 (active)
B38,0.41 (inactive),0.551 (inactive),1.7
B39,-0.622 (inactive),0.588 (inactive),-0.814 (inactive)
B40,-0.191 (inactive),-0.994 (inactive),0.202 (inactive)
B41,-0.163 (inactive),1.3,2.13
B42,11.1 (active),11.6 (active),8.46 (active)
B43,-0.133 (inactive),-1.53 (inactive),-0.0248 (inactive)
B44,-1.37 (inactive),-1.46 (inactive),-0.48 (inactive)
B45,-0.959 (inactive),-1.08 (inactive),0.309 (inactive)
B46,11.2 (active),9.92 (active),8.49 (active)
B47,9.65 (active),9.01 (active),6.16 (active)
B48,-0.381 (inactive),-1.71 (inactive),-0.39 (inactive)
